Records with an inconclusive call do not appear. Activity calls are given as the source filed them. The call rests on the fitted dose curve; in most records, active means well fitted inhibition curve with a large enough effect; inconclusive means small, poorly fitted or top-dose-only effect; inactive means no such curve, though single readings can be large or run the other way.
Experiment: InCell qHTS Assay for Inhibitors of the mTORC1 Signaling Pathway in MEF (Tsc2-/-, p53-/-) Cells: Hit Validation;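 further: phospho-S6 Ser235/236 signal normalized to propidium iodide cell count per well; nearly all actives have a fitted effect of over 75% in size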
Settings: phospho-rpS6 immunofluorescence, 24 h; activity change, negative = inhibition: at 38.3 µM (top of the series)
Potency means the concentration at half of the fitted maximal effect.

Activity change, negative = inhibition, -100%:
O=C(NCCSc1c(-c2ccc(F)cc2)[nH]c2ccccc12)c1ccc(S(=O)(=O)N2CCOCC2)cc1, Cc1cccc(Nc2nnc(-c3ccc(C)c(S(=O)(=O)N4CCN(C)CC4)c3)c3ccccc23)c1, CCCCN(CC)CCNC(=O)C1CCN(c2nnc(C)c3c(C)n(-c4ccc(C)cc4)nc23)CC1, COc1ccccc1CCNC(=O)C1CCN(c2nnc(-n3cccc3CNc3ccc(C)cc3)s2)CC1, CCOc1ccc(CCNCc2c(C(=O)O)n(Cc3ccc(C)cc3)c3cc(OC)ccc23)cc1, Cc1cccc(NC(=O)c2c(NC(=O)C(F)(F)F)sc3c2CCCCC3)c1, COc1cccc(/C=C(\C#N)c2nc3ccc(C)cc3[nH]2)c1, CC1=Nc2cc(C(=O)NCCc3ccc(Cl)cc3)ccc2Sc2ccc(C)cc21, CCCN1CCN(c2ncnc3sc(C(=O)Nc4ccc(OC(F)(F)F)cc4)c(C)c23)CC1, Cc1ccc(-c2cc(C(=O)N3CCN(c4ccccc4)CC3)c3ccccc3n2)cc1C, CCN1CCN(c2ccc(NS(=O)(=O)c3c(C)nc4sccn4c3=O)cc2Cl)CC1, CCOC(=O)c1ccc(N2C(=O)c3n[nH]c(-c4cccs4)c3C2c2cccc(F)c2)cc1 (configuration not stated), O=C(CCCn1ccc2cc(S(=O)(=O)N3CCCC3)ccc21)NCc1ccc(Cl)cc1, CCOc1cc(C(Nc2cc(C)ccn2)c2ccc3cccnc3c2O)ccc1OC (configuration not stated), Cc1ccc(CN2C(=O)c3ccccc3Sc3ccc(C(=O)NCCCN4CCOCC4)cc32)cc1, Cc1cccc(-n2ncc3c(Nc4c(C)cc(C)cc4C)ncnc32)c1, COc1ccc(Cn2c(C(=O)O)c(CNCc3ccccc3F)c3ccc(OC)cc32)cc1, CCCC1=Nc2cc(C(=O)NCc3ccccc3)ccc2Sc2ccccc21, COc1ccccc1N=c1scc(-c2ccc(S(=O)(=O)N3CCCC3)cc2)n1C, Cc1ccccc1CN1C(=O)C(O)(CC(=O)c2cccc(Br)c2)c2ccccc21 (configuration not stated), Cc1ccc(Nc2nnc(-c3ccc(C)c(S(=O)(=O)N4CCOCC4)c3)c3ccccc23)c(C)c1, Cc1cc(C)c(NC(=O)c2sc3nc(C)cc(C)c3c2NC(=O)c2ccccc2)c(C)c1, O=C(Nc1ccc(F)c(F)c1)c1ccc(F)c(S(=O)(=O)N2CCC3(CC2)OCCO3)c1, CCCS(=O)(=O)c1c(S(=O)(=O)CCC)c2cc(C(C)(C)C)ccn2c1C(=O)c1ccc(OC)c(OC)c1, O=C(Nc1ccc(Cl)cc1)c1cc(S(=O)(=O)N2CCCc3ccccc32)ccc1F, O=C(NCCN1CCN(c2cccc(Cl)c2)CC1)Nc1ccccc1C(F)(F)F, Cc1ccc(C)c(S(=O)(=O)NCC(c2ccco2)S(=O)(=O)c2ccc(F)cc2)c1 (configuration not stated), O=C(COc1ccc(F)cc1)Nc1ccc(Cl)c(-c2nc3ccccc3[nH]2)c1, COc1ccc(C(=O)Nc2ccc3c(c2)N(C)C(=O)c2ccccc2S3)cc1OC, COc1cc(CNc2ccc3c(c2)ncn3C(C)C)cc(OC)c1OC, CCCCOCc1cc(CN2CCN(c3cccc(Cl)c3)CC2)c(O)c2ncccc12, Cc1cccc(-c2nc3c(cnn3-c3ccccc3)c(=O)n2-c2ccc(Br)cc2)c1

Activity change, negative = inhibition, -11%:
Cc1cccc(NC(=O)c2sc3nc4c(cc3c2N)CCCCCC4)c1C

Potency, active:
CCS(=O)(=O)c1ncc(Cl)c(C(=O)N(Cc2ccccc2)c2ccc(OC)cc2)n1 2930 nM, CCCCS(=O)(=O)c1nc(-c2ccc(Br)cc2)cc(-c2ccccc2)c1C#N 16500 nM, CC(C)S(=O)(=O)c1oc(-c2cccs2)nc1S(=O)(=O)c1ccc(F)cc1 1470 nM, CCS(=O)(=O)c1ncc(Cl)c(C(=O)Nc2ccccc2)n1 2610 nM
